Measured values as given in the supplement of paper PMC11732987, “Enantioselective OTUD7B fragment discovery through chemoproteomics screening and high-throughput optimisation” (Communications Chemistry, 2025).

Key:
Assay in all cases: log2 ratio of Biotin-Ahx-Ub-VS probe labelling (fragment/DMSO); higher = less target engagement (more negative = stronger competition), active = hit call of the paper (q ≤ 0.05, log2 ratio ≤ -1)
Settings in all cases: compound concentration: 200 uM; treatment time: 3 h
ALG13 = biological target: T1, ALG13 (UniProt Q9NP73)
T1 sequence (whole entry): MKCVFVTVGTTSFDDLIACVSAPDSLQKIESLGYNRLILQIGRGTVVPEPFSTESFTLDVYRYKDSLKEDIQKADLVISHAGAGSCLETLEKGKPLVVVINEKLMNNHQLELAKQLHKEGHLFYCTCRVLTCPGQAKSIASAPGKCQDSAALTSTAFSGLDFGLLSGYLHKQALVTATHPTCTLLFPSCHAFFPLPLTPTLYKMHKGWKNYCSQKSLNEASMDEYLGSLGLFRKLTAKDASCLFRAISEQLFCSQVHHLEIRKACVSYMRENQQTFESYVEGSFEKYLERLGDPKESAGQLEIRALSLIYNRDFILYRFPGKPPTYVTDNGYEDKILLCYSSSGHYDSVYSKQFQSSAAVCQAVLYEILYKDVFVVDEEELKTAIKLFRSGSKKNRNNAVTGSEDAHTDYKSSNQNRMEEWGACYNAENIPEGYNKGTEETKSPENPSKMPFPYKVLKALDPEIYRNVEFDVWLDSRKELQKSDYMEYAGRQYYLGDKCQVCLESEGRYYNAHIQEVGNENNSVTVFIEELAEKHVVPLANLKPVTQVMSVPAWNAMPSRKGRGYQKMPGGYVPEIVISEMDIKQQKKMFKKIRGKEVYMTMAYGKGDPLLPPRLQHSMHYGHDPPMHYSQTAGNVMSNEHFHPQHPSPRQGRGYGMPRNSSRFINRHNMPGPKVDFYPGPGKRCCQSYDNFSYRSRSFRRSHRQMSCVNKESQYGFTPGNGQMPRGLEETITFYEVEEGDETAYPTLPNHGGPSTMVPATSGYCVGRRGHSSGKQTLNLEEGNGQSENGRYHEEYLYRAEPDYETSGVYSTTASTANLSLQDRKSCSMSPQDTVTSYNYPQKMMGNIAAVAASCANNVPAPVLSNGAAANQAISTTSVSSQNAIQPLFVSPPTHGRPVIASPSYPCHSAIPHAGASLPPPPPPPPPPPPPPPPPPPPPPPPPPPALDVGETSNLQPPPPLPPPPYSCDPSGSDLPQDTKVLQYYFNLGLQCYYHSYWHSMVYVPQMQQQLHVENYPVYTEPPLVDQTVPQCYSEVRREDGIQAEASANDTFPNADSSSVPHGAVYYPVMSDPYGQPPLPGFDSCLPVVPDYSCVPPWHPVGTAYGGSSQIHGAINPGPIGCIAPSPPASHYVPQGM
Outline: (§1)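 Global-median-normalised Spectronaut label-free quantities were compared by unpaired t-test, and values are average log2 ratios of fragment over vehicle. Only proteins with ≥2 unique peptides were used. HEK293T lysate (495 µg per sample) was treated in triplicate with fragment at 200 µM or vehicle for 3 h and then with Biotin-Ahx-Ub-VS at 0.5 µM final for 1 h. Labelled DUBs were then NeutrAvidin-enriched, digested with LysC and trypsin, and run by diaPASEF LC-MS/MS.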

ATXN3 = ATXN3 (UniProt P54252)
Sequence of ATXN3 (P54252 whole entry): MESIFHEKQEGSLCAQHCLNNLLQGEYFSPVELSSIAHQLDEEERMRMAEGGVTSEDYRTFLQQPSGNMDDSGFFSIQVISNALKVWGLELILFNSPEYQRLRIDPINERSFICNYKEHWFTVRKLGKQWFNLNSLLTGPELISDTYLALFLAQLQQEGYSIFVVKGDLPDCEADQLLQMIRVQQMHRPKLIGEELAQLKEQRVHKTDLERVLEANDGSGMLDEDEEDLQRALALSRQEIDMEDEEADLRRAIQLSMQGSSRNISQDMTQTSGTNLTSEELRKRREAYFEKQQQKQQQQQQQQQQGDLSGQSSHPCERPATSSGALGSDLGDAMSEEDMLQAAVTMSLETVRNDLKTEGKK
Outline: as §1

BAP1 = biological target: T2, BAP1 (UniProt Q92560)
T2 sequence (whole entry): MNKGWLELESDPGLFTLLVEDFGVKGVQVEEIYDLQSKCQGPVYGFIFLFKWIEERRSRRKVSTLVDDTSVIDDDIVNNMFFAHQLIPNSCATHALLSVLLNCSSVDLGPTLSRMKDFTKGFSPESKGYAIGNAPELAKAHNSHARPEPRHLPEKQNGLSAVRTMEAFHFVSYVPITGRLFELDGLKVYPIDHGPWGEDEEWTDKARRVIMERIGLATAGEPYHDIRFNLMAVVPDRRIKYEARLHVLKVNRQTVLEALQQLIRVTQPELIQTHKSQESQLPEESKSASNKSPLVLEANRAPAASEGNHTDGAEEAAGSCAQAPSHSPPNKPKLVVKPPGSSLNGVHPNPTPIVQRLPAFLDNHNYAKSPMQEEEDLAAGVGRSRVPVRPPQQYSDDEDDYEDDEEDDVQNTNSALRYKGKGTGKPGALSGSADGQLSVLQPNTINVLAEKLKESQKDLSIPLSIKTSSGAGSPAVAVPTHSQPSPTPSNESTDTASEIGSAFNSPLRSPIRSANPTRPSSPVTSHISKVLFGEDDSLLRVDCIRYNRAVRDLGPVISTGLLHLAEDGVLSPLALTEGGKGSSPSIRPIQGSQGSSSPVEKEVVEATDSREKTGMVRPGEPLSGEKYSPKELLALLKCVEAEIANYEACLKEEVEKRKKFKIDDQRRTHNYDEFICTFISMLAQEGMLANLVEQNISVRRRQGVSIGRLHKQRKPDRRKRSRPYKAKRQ
Outline: as §1

EIF3F = EIF3F (UniProt O00303)
Sequence of EIF3F (O00303 whole entry): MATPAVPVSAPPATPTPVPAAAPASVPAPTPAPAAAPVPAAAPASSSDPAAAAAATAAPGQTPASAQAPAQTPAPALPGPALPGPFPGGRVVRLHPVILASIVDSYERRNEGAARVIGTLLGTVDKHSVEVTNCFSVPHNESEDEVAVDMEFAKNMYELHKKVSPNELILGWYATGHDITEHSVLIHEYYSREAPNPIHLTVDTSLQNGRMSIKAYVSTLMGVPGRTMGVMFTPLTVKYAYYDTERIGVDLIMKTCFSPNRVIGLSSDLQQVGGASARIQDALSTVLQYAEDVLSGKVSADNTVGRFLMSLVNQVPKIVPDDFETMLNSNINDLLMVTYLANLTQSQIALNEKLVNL
Outline: as §1

EIF3H = EIF3H (UniProt O15372)
Sequence of EIF3H (O15372 whole entry): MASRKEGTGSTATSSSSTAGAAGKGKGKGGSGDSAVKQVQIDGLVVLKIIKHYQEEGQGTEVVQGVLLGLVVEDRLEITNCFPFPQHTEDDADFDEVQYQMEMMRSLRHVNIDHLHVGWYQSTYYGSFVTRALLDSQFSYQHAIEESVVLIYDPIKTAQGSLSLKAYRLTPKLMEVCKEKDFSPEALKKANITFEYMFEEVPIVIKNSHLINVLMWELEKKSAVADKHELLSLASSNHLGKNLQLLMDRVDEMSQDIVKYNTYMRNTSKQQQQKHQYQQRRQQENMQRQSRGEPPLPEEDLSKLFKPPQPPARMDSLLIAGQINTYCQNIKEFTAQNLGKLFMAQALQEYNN
Outline: as §1

FAM105A = biological target: T3, FAM105A (UniProt Q9NUU6)
T3 sequence (whole entry): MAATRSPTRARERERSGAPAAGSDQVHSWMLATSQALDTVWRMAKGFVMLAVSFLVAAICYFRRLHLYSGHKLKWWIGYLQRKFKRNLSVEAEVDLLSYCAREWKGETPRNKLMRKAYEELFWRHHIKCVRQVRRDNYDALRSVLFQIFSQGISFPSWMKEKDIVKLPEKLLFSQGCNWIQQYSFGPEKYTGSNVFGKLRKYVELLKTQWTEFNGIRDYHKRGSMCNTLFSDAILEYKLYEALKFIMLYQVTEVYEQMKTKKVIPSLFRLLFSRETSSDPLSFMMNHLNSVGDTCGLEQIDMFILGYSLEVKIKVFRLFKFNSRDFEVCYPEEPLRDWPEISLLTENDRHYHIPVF
Outline: as §1

OTUB1 = OTUB1 (UniProt Q96FW1)
Sequence of OTUB1 (Q96FW1 whole entry): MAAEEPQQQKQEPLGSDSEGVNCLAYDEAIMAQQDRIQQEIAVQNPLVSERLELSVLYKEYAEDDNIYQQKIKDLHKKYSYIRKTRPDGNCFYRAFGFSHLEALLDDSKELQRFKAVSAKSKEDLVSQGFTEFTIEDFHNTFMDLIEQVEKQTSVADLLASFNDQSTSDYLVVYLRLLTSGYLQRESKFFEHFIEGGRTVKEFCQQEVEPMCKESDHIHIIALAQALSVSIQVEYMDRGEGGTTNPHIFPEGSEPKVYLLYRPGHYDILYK
Outline: as §1

OTUD4 = biological target: T4, OTUD4 (UniProt Q01804)
T4 sequence (whole entry): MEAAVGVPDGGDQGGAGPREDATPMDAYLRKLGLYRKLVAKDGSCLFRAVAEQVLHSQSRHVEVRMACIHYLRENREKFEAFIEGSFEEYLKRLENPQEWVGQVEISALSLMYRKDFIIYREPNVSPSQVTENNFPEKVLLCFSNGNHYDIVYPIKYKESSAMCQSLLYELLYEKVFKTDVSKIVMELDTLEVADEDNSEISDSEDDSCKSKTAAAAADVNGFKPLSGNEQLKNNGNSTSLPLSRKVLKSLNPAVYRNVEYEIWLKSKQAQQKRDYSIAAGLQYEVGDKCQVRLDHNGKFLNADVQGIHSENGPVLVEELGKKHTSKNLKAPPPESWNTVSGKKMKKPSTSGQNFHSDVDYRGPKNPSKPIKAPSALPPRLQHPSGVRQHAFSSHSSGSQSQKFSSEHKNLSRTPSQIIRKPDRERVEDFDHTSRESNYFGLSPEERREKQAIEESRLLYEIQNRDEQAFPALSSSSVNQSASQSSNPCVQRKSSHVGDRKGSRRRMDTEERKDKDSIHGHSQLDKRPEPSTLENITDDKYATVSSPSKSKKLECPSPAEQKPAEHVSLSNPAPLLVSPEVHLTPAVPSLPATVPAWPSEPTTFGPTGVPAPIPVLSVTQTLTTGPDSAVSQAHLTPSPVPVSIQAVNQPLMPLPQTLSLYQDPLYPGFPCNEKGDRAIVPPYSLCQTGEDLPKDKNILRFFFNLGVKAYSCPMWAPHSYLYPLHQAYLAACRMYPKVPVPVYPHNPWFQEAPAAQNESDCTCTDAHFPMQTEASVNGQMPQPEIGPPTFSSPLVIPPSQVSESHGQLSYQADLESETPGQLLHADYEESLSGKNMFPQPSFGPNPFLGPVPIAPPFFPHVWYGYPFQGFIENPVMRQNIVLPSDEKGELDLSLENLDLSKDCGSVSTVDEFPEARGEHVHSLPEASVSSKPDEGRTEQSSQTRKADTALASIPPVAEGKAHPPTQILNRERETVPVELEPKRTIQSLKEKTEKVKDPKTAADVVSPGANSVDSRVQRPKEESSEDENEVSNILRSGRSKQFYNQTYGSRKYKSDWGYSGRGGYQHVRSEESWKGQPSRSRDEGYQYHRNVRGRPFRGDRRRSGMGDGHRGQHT
Outline: as §1

OTUD5 = biological target: T5, OTUD5 (UniProt Q96G74)
T5 sequence (whole entry): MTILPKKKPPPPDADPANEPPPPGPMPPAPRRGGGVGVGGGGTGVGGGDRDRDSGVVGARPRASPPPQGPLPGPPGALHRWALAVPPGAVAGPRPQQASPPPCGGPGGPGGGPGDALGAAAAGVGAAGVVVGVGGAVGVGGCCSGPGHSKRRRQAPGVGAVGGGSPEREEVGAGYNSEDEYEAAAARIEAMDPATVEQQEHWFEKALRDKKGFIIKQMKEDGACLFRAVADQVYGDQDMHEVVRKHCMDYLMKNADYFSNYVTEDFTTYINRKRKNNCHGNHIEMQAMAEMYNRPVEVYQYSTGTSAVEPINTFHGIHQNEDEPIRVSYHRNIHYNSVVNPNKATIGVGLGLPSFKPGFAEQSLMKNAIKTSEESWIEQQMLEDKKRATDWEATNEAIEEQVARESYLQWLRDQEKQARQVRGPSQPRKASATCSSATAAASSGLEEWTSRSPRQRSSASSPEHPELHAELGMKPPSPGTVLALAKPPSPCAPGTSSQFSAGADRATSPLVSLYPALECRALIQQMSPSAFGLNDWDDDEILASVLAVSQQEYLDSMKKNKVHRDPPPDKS
Outline: as §1

Measured: log2 ratio of Biotin-Ahx-Ub-VS probe labelling

CC(c1ccccc1)N(C)C(=O)CCl (centres undefined)
inactive: ALG13 -0.0878 | ATXN3 -0.667 | BAP1 -0.362 | EIF3F 0.107 | EIF3H 0.0952 | FAM105A -0.093 | OTUB1 0.146 | OTUD4 -0.0165 | OTUD5 -0.419
